The values below come from PubChem BioAssay (NCATS).

Results filed as inconclusive are left out. Calls of active or inactive are those of the source. The call rests on the fitted dose curve; in most records, active means well fitted cell-killing curve with a large enough effect; inconclusive means small, poorly fitted or top-dose-only effect, or effect the other way; inactive means no such curve, though single readings can be large or run the other way.
Potency means the concentration at half of the fitted maximal effect.

The experiment can be described thus: Quantitative High-Throughput drug screen in 47 multiple myeloma cell lines against the NCATS MIPE library collection: KMS28PE_JCRB cell viability assay (AID 1918983). Further: nearly all actives have a fitted effect of over 35% in size. The following applies: KMS28PE multiple myeloma viability, CellTiter-Glo ATP, 48 h; series mostly up to 45.8 µM; viability, % of DMSO control: at the top concentration. From the text: PI: Beverly A. Mock Ph.D.
Laboratory of Cancer Biology and Genetics,
Center for Cancer Research, National Cancer Institute,
National Institute of Health, Bethesda, Maryland
Drug resistance and disease progression are common in multiple myeloma (MM) patients, underscoring the need for new therapeutic combinations. […] We hypothesized that effective combinations would reduce MYC expression and enhance p16 activity. […] These preclinical data identify potentially useful drug combinations for evaluation in drug-resistant MM and reveal potential mechanisms of combined drug sensitivity.
Described herein is the primary MIPE qHTS used to cherrypick compounds. Validated compounds were then further tested for potential synergistic activiy.
[1] Peat TJ, Gaikwad SM, Dubois W, Gyabaah-Kessie N, Zhang S, Gorjifard S, Phyo Z, Andres M, Hughitt VK, Simpson RM, Miller MA, Girvin AT, Taylor A, Williams D, D'Antonio N, Zhang Y, Rajagopalan A, Flietner E, Wilson K, Zhang X, Shinn P, Klumpp-Thomas C, McKnight C, Itkin Z, Chen L, Kazandijian D, Zhang J, Michalowski AM, Simmons JK, Keats J, Thomas CJ, Mock BA. Drug combinations identified by high-throughput screening promote cell cycle transition and upregulate Smad pathways in myeloma. Cancer Lett. 2023 Aug 1;568:216284. doi: 10.1016/j.canlet.2023.216284. Epub 2023 Jun 24. PMID: 37356470; PMCID: PMC10408729.
SEQUENCE No. (e.g., 1, 2, 3, etc.); […] (e.g., Cells, Incubation, Reagent, etc.); VALUE and DESCRIPTION.
1; Cells; 5 uL; white, solid bottom 1536-well Greiner assay plate.
2; Compounds; 23 nL; Kalypsis pin tool (Wako USA) equipped with a 1536-well pin head to transfer to the assay plates.
3; Incubation; 48 hours; 37C incubation.
4; Reagent;5uL; CellTiter Glo (Promega).
5; Detector; 425V; Luminescence; Viewlux PerkinElmer.
NOTES (numbers refer to Sequence numbers above)
1. The cell-based screening methods employed in this study were like those previously published. Briefly, the corresponding myeloma cell lines were screened in 1,536-well plates with 500 cells, 5-uL per well for inhibition of cell viability (assessed by measuring ATP levels with CellTiterGlo).
2. NCATS MIPE 4.0 library of approved and investigational drugs were added using the Kalypsis pin tool. Wells treated with DMSO only for 100% viability and media only for 0% viability were used as controls.
3. The assay plates were covered and incubated for 48 hours in a 37C, 5% CO2 incubator with controlled humidity.
4. After 48 hours, CellTilter-GloTM luminescent substrate mix (Promega) reagent was added to the assay plate and plates we incubated for 5 min at room temperature.
5. Signal was measured as median relative luminescence units on a ViewLux (PerkinElmer) multiplate reader.
[1] Heske CM, Davis MI, Baumgart JT, Wilson K, Gormally MV, Chen L, Zhang X, Ceribelli M, Duveau DY, Guha R, Ferrer M, Arnaldez FI, Ji J, Tran HL, Zhang Y, Mendoza A, Helman LJ, Thomas CJ. Matrix Screen Identifies Synergistic Combination of PARP Inhibitors and Nicotinamide Phosphoribosyltransferase (NAMPT) Inhibitors in Ewing Sarcoma. Clin Cancer Res. 2017 Dec 1;23(23):7301-7311. doi: 10.1158/1078-0432.CCR-17-1121. Epub 2017 Sep 12. PMID: 28899971; PMCID: PMC6636827.
As to `Cc1cc(Nc2cc(NC(=O)c3c(Cl)cccc3Cl)ccn2)nc(N)n1`, the Potency is 26.4 µM (active).
As for `CCOc1ccccc1OCCNC(C)Cc1ccc(OC)c(S(N)(=O)=O)c1` (stereo not given), the “viability, % of DMSO control” value was 114% (inactive).
Turning to `CNC(=O)c1nn(C)c2c1C(C)(C)Cc1cnc(Nc3ccc(N4CCN(C)CC4)cc3)nc1-2`, the Potency is 4.18 µM (active).
Still for that read-out and setting: the figure for `COc1ccc(C(=O)CC2(O)C(=O)Nc3c(Cl)ccc(Cl)c32)cc1` (stereo not given) is 3.72 µM (active); for `Cc1cc(Nc2cc(N3CCN(C)CC3)nc(Sc3ccc(NC(=O)C4CC4)cc3)n2)n[nH]1` it is 11.8 µM (active).
On the same count and under the same terms, the value for `CN(C)CCCN=c1c2ccccc2n(C)c2[nH]c(=O)n(C)c(=O)c12` was 16.6 µM (active); that for `O=C(Cc1ccc(-c2ccc(OCCN3CCOCC3)cc2)cn1)NCc1ccccc1` was 0.0469 µM (active); that for `COc1cc(=C2C=c3ccccc3=N2)[nH]c1=Cc1[nH]c(C)cc1C` was 1.66 µM (active).
As to `C=C1C(=CC=C2CCCC3(C)[C@@H]([C@H](C)C=CC=CC(O)(CC)CC)CC[C@@H]23)C[C@@H](O)C[C@@H]1O` (stereo not given in full), the Potency was 26.4 µM (active).
For `O=C(O)[C@H](Cc1c[nH]c2ccccc12)N1C(=O)c2ccccc2C1=O`, the “viability, % of DMSO control” value is 148% [at 92.2 µM] (inactive).
Consider `Cc1cn(-c2cc(NC(=O)c3ccc(C)c(Nc4nccc(-c5cccnc5)n4)c3)cc(C(F)(F)F)c2)cn1`, for which the Potency was 20.9 µM (active).
Same read-out and setting: the value for `Cc1nc(Nc2n[nH]c3c2CN(C(=O)N[C@H](CN(C)C)c2ccccc2)C3(C)C)c2sccc2n1` was 0.418 µM (active); that for `Cc1c(NC(=O)OC[C@@H]2COCCN2)cn2ncnc(Nc3ccc4c(cnn4Cc4cccc(F)c4)c3)c12` was 16.6 µM (active); that for `COc1cc(OC2CCN(C)CC2)ccc1Nc1ncc2c(n1)n(C1CCCC1)c(=O)n2C` was 16.6 µM (active).
For the molecule `CC=CC1=C(C(=O)O)N2C(=O)[C@H](NC(=O)[C@H](N)c3ccc(O)cc3)[C@@H]2SC1`, the “viability, % of DMSO control” value is 146% (inactive).
In the case of `Nc1ccccc1NC(=O)c1ccc(CNC(=O)OCc2cccnc2)cc1`, the Potency is 2.35 µM (active).
In the case of `O=C1CCC[C@@H]2[C@H]3CCC[N+]4([O-])CCC[C@@H](CN12)[C@@H]34` (stereo not given in full), the “viability, % of DMSO control” value is 115% (inactive).
In the case of `COc1cc(C)c(Sc2cnc(NC(=O)c3ccc(CNC(C)C(C)C)cc3)s2)cc1C(=O)N1CCN(C(C)=O)CC1` (stereo not given), the Potency was 14.8 µM (active).
Turning to `O=C(O)Cn1nnc(-c2cc(N3CCC(Oc4cc(F)ccc4Br)CC3)no2)n1`, the “viability, % of DMSO control” value is 132% (inactive).
The same measure, in the same setting: the figure for `COc1c(N2C[C@@H]3CCCN[C@H]3C2)c(F)cc2c(=O)c(C(=O)O)cn(C3CC3)c12` is 146% (inactive).
As for `Cn1c(=O)n(-c2ccc(C(C)(C)C#N)cc2)c2c3cc(-c4cnc5ccccc5c4)ccc3ncc21`, the Potency is 0.0526 µM (active).
For the molecule `O=C(O)CO.[NH2-].[NH2-].[Pt+2]`, the “viability, % of DMSO control” value is 187% (inactive).
On to `COc1cc2c(Oc3ccc(-c4cnc(Nc5ccc(F)cc5)n(C)c4=O)cc3F)ccnc2cc1OCCCN1CCOCC1`, for which the Potency is 11.8 µM (active).
The same measure, in the same setting: the value for `CCN(CC)CCCCNc1ncc2cc(-c3cc(OC)cc(OC)c3)c(NC(=O)NC(C)(C)C)nc2n1` was 6.62 µM (active).
On the same count and under the same terms, the figure for `CC(C)(C)OC(=O)Nc1ccc(-c2cc(C(=O)NCCCCCCC(=O)NO)no2)cc1` is 2.35 µM (active).
Consider `Nc1nc(-c2nn(Cc3ccccc3F)c3ncccc23)nc(N)c1N1CCOCC1`, for which the “viability, % of DMSO control” value is 120% (inactive).
Consider `CC(C)(C)c1cnc(CSc2cnc(NC(=O)C3CCNCC3)s2)o1`, for which the Potency is 0.132 µM (active).
As to `COC(=O)C[C@](O)(CCCC(C)(C)O)C(=O)O[C@@H]1C(OC)=C[C@]23CCCN2CCc2cc4c(cc2[C@H]13)OCO4`, the “viability, % of DMSO control” value is 123% (inactive).
For the molecule `c1nc2nc(Nc3ccc(N4CCOCC4)cc3)nc(NC3CCCCC3)c2[nH]1`, the Potency was 16.6 µM (active).
Consider `COc1cc2c(NC3CCN(C(C)C)CC3)nc(C3CCCCC3)nc2cc1OCCCN1CCCC1`, for which the Potency is 16.6 µM (active).
Still for that read-out and setting: the figure for `Nc1nc(NCCNc2ncc(-n3ccnc3)c(-c3ccc(Cl)cc3Cl)n2)ccc1[N+](=O)[O-]` is 23.5 µM (active); for `COc1cc2c(Oc3ccc(NC(=O)C4(C(=O)Nc5ccc(F)cc5)CC4)cc3F)ccnc2cc1OCCCN1CCOCC1` it is 4.18 µM (active).
As for `CCC[C@H](NC(=O)C(C#N)=Cc1cccc(Br)n1)c1ccccc1`, the Potency was 2.96 µM (active).
On the same count and under the same terms, the value for `Cc1c(CN2CCN(S(C)(=O)=O)CC2)sc2c(N3CCOCC3)nc(-c3cnc(N)nc3)nc12` was 0.0209 µM (active); that for `COC(=O)c1ccc2c(C(=Nc3ccc(N(C)C(=O)CN4CCN(C)CC4)cc3)c3ccccc3)c(O)[nH]c2c1` was 7.43 µM (active).
Take `CC(O)C1C(=O)N2C(C(=O)O)=C(SC3CNC(C(=O)N(C)C)C3)C(C)C12` (stereo not given): the “viability, % of DMSO control” value is 117% (inactive).
As to `C=CC(=O)Nc1cc2c(Nc3ccc(F)c(Cl)c3)ncnc2cc1OCCCN1CCOCC1`, the Potency was 18.7 µM (active).
On the same count and under the same terms, the value for `Cc1cn2c(-c3cn[nH]c3)cnc2c(Nc2ccc(C(=O)N3CCNCC3)cc2F)n1` was 18.7 µM (active); that for `CC1(C)OC2=C(C(=O)c3ccccc3C2=O)[C@H](NCc2ccccc2)[C@H]1O` was 6.62 µM (active).
Consider `COc1ccc2c(OCc3nnc4ccc(-c5ccccc5)nn34)ccnc2c1`, for which the “viability, % of DMSO control” value was 156% (inactive).
